# Test results: PubChem BioAssay (NCATS)
# Results filed as inconclusive are left out. Activity calls are given as the source filed them. Calls come from the whole dose curve.
# Molecular target: Atrial natriuretic peptide receptor 2 (Homo sapiens) (UniProt P20594)
# Assay: Natriuretic polypeptide receptor (hNpr2) antagonism - Pilot subtype selectivity assay (AID 1347050)
# Conditions: NPR2-expressing cells, cGMP antagonist-mode read-out; series mostly up to 38.3 µM
# Method: F. Fan, B. F. Binkowski, B. L. Butler, P. F. Stecha, M. K. Lewis, K. V. Wood, Novel genetically encoded biosensors using firefly luciferase. ACS Chem Biol 3, 346-351 (2008).
# PROTOCOL TABLE (as described by Inglese J, Shamu CE and Guy RK. 2007)
# SEQUENCE No. (e.g., 1, 2, 3, etc.); […] (e.g., Cells, Incubation, Reagent, etc.); VALUE and DESCRIPTION.
# 1. Cells. Seed 1500 HEK293 cGMP-sensor cells expressing hNpr2 per well in 4uL into Greiner 1536-well white/solid bottom high base, TC plates.
# 2. Incubation. Incubate plated cells at 37C in 5% CO2, 95% RH overnight.
# 3. Reagent. Add 1uL per well GloSensor reagent from Promega (2% final concentration) or CO2 independent media vehicle control to respective columns of Greiner 1536-well plates.
# 4. Incubation. Incubate plated cells at ambient temperature for 2 h., protect from light.
# 5. Compounds. Library compounds and DMSO vehicle control added at 23nL per well, transferred by Pin Tool.
# 6. Incubation. Incubate plated cells for 30 min. at ambient temperature, protect from light.
# 7. Detector. GloSensor baseline pre-read luminescence measured using CCD-based camera (Viewlux).
# 8. Compound. Add 1uL of hNppC peptide to 1 nM final concentration to stimulate hNpr2 or CO2 independent media as vehicle control.
# 9. Incubation. Incubate treated cells at ambient temperature for 20 min., protect from light.
# 10. Detector. GloSensor post-hNppC luminescence measured using CCD-based camera (Viewlux).
# NOTES (numbers refer to Sequence numbers above)
# 1. HEK293 cells expressing hNpr2 and GIP/pGS-40F were grown to 85-95% confluence (48-72 h) in T175 culture flasks (CO2 independent media supplemented with 10% FBS, 1% Pen/Strep antibiotics, and 1 ug/mL puromycin). Trypsinize and harvest cells from T175 culture flasks and filter through 40 um cell strainer. Cells counted with Invitrogen Countess (30,000,000 - 50,000,000 cells/flask). Cells diluted to a final concentration of 375 cells/uL in CO2 independent media and a Millipore multidrop used to dispense 1500 cells per well (4uL/well) into 9 x1536-well Greiner White/Solid bottom, high base tissue-culture treated (TC) plates and one Aurora 1536-well Black/Clear bottom, low base, TC plate (for visual inspection of cell health throughout the duration of the assay).
# 2. Cells incubated for 24 h. at 37C in 95% RH incubator with metal lid having gas-exchange holes.
# 3. Prepare GloSensor Reagent (Promega): Reconstitute GloSensor luciferase substrate by adding 8.2mL Hepes buffer to 250mg substrate, mix well, protect from light and stored at -80C. Prepare a fresh 12% GloSensor solution in CO2 independent supplemented plating media (see above). Mix well and store at ambient temperature, protected from light. 1uL 12% GloSensor Luciferase Reagent added (2% final concentration) to respective columns of 9 x 1536-well Greiner plate with BioRaptr, 1uL CO2 independent plating media added to respective columns as vehicle control with BioRaptr.
# 4. Cells incubated for 2 h. at ambient temperature, protected from light with metal lid having gas-exchange holes.
# 5. 23nL of LOPAC1280 library compounds (7 plates) or DMSO vehicle control transferred to 9 Greiner white/solid bottom high base, TC plates in 7 interplate 1:5 titrations (see Yasgar, A. et al. 2008) with Pintool. Two of the 9 plates are DMSO-only in compound field at beginning and end of compound library-treated plates.
# 6. Cells incubated for 30-50 min. at ambient temperature protected from light with metal lid having gas-exchange holes.
# 7. Read cellular baseline GloSensor luminescence in presence of test library compounds on the ViewLux [Exposure = 10 s.; Gain = High; Speed = Slow; and Binning = 2X.]
# 8. hNppC peptide agonist solution prepared at 1 mM (in H2O) stock concentration. From this a working dilution was prepared at 6 nM in CO2 Independent media. […]
# Chain of Atrial natriuretic peptide receptor 2 (Homo sapiens) (P20594 whole entry, looked up): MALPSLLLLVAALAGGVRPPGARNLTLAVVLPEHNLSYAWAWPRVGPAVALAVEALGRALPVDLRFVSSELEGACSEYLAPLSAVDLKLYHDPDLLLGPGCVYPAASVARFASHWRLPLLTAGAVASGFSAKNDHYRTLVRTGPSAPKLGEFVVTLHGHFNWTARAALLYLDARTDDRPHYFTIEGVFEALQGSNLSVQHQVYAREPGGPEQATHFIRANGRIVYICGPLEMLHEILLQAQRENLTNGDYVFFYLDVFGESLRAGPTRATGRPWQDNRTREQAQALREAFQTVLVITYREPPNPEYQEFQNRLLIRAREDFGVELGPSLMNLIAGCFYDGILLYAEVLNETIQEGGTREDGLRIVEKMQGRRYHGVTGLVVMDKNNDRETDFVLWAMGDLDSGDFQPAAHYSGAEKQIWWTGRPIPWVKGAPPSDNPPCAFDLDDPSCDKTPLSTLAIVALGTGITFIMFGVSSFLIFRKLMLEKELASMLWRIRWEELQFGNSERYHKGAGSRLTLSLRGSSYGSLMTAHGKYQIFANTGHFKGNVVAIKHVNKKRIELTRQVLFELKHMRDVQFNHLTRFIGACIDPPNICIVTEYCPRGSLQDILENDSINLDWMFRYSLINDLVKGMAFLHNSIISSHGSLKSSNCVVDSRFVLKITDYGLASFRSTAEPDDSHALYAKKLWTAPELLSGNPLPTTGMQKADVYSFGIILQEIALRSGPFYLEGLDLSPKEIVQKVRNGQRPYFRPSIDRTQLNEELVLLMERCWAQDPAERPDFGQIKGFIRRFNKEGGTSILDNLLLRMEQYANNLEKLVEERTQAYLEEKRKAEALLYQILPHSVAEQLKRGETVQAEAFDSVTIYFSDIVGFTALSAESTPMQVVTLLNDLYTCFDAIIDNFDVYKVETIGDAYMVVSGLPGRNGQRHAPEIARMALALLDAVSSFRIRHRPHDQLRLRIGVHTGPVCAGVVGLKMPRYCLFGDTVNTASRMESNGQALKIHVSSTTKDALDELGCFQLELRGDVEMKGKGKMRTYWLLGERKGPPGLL
row,SMILES,outcome
1,CC(C)COC(=O)OCN1C(=O)CN(CCN2CC(=O)N(COC(=O)OCC(C)C)C(=O)C2)CC1=O,inactive
2,C1CCc2nnnn2CC1,inactive
3,Nc1cc(Cl)c(NC2=NCCN2)c(Cl)c1,inactive
4,Oc1ccc(O)cc1,inactive
5,C[N+]1(CCCCC[N+]2(C)CCCC2)CCCC1,inactive
6,N[C@@H](Cc1cnc[nH]1)C(=O)O,inactive
7,O=C(O)c1cc2cc(Cc3cccnc3)ccc2o1,inactive
8,CC1(C)CCC(NC(=O)[C@@H](N)CCC(=O)O)CC1,inactive
9,C[C@]12CC[C@@H]3c4ccc(O)cc4CC[C@H]3[C@@H]1CC[C@@H]2O,inactive
10,CC[C@H](C)C(=O)O[C@H]1CCC=C2C=C[C@H](C)[C@H](CC[C@@H]3C[C@@H](O)CC(=O)O3)[C@H]21,inactive
11,CCCC1O[C@@H]2C[C@H]3[C@@H]4CCC5=CC(=O)C=C[C@]5(C)[C@H]4[C@@H](O)C[C@]3(C)[C@]2(C(=O)CO)O1 (stereo partly drawn),inactive
12,O=C1CCC(c2ccc(-n3ccnc3)cc2)=NN1,inactive
13,CC(CCc1ccccc1)NCC(O)c1ccc(O)c(C(N)=O)c1 (stereo not drawn),inactive
14,N[C@H](CO)C(=O)O,inactive
15,COC(=O)[C@H]1[C@H]2C[C@H]3c4[nH]c5ccccc5c4CCN3C[C@H]2CC[C@@H]1O,inactive
16,CC(=O)O[C@H]1C[C@@H]2CC[C@@H]3[C@H](CC[C@@]4(C)[C@H]3C[C@H]([N+]3(C)CCCCC3)[C@@H]4OC(C)=O)[C@@]2(C)C[C@@H]1[N+]1(C)CCCCC1,inactive
17,CC(C)C[C@H]1C(=O)N2CCC[C@H]2[C@]2(O)O[C@](NC(=O)[C@@H]3C=C4c5cccc6[nH]c(Br)c(c56)C[C@H]4N(C)C3)(C(C)C)C(=O)N12,inactive
18,CCC(NC(C)C)C(O)c1ccc(O)c(O)c1 (stereo not drawn),inactive
19,C[C@@H]1C(=O)NC2=Nc3cccc(Cl)c3CN21,inactive
20,CN1C2CCC1CC(OC(=O)c1c[nH]c3ccccc13)C2 (stereo not drawn),inactive
21,CNCCC(Oc1ccccc1C)c1ccccc1 (stereo not drawn),inactive
22,CCCn1c(=O)[nH]c(=O)c2[nH]cnc21,inactive
23,COc1cc(NS(C)(=O)=O)ccc1Nc1c2ccccc2nc2ccccc12,inactive
